Laboratory results published in PubChem BioAssay (Tox21).
Activity calls are given as the source filed them. Entries that show only a call come without a potency. Unless noted, the call rests on the fitted dose curve; in most records, active means well fitted curve in the direction sought with a large enough effect in the repeat runs; inconclusive means weak or mixed curves; inactive means no such curve, though single readings can be large; an effect the other way counts as inactive or inconclusive.

Columns and labels:
[1] = qHTS assay to test for compound auto fluorescence at 535 nm (green) in HEK293 cells (AID 720680)
[2] = qHTS assay to test for compound auto fluorescence at 460 nm (blue) in HEK293 cell free culture (AID 720681)
In short: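 Blue fluorescence (Ex 405/Em 460 nm, triamterene-equivalent) was read immediately after pin transfer of compound or DMSO into medium (DMEM, 10% FBS) without cells.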

[3] = qHTS assay to test for compound auto fluorescence at 535 nm (green) in HEK293 cell free culture (AID 720682)
In short: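 Using fluorescein as calibrant, autofluorescence was quantified at 485/535 nm in cell-free DMEM containing 10% FBS after pintool addition of compound or vehicle.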

[4] = qHTS assay to test for compound auto fluorescence at 590 nm (red) in HEK293 cell free culture (AID 720683)
In short: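 Red-channel autofluorescence of compounds in culture medium (DMEM, 10% FBS), no cells, measured at 540/590 nm. Rose Bengal sodium is the reference fluorophore for equivalence.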

[5] = qHTS assay to test for compound auto fluorescence at 590 nm (red) in HepG2 cell free culture (AID 720684)
In short: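 Plate contents were MEM with 10% FBS plus test compound or DMSO, no cells. Fluorescence was recorded with 540 nm excitation and 590 nm emission.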

[6] = qHTS assay to test for compound auto fluorescence at 460 nm (blue) in HepG2 cell free culture (AID 720685)
In short: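 Compound (23 nL) or DMSO pinned into cell-free MEM with 10% FBS; blue fluorescence read at 405/460 nm excitation/emission, expressed as auto-fluorescence equivalency to triamterene.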

[7] = qHTS assay to test for compound auto fluorescence at 535 nm (green) in HepG2 cell free culture (AID 720686)
[8] = qHTS assay to test for compound auto fluorescence at 460 nm (blue) in HepG2 cells (AID 720687)
In short: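 Blue-channel autofluorescence (Ex/Em 405/460 nm, triamterene-equivalent) was measured after 1 hr compound exposure at 37 C, 5% CO2. Cells were HepG2, plated overnight at 37 C in MEM plus 10% FBS.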

[9] = qHTS assay to identify small molecule antagonists of the glucocorticoid receptor (GR) signaling pathway - cell viability counter screen (AID 720693); further: nearly all actives have a fitted effect of over 55% in size; further: potency means the concentration at half of the fitted maximal effect
[10] = qHTS assay for identifying genotoxic compounds that show differential cytotoxicity against isogenic chicken DT40 cell lines with known DNA damage response pathways - wild type cell line (AID 743012); further: nearly all actives have a fitted effect of over 60% in size; further: potency means the concentration at half of the fitted maximal effect
In short: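 First, wild type DT40 cells were plated at 300 per well and equilibrated about 0.5 h at 37 C/5% CO2. Next, compounds in DMSO were added and exposure lasted 40 h. Finally, CellTiter-Glo was added for 30 min at room temperature and luminescence recorded.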

[11] = qHTS assay for identifying genotoxic compounds that show differential cytotoxicity against isogenic chicken DT40 cell lines with known DNA damage response pathways - Rev3 mutant cell line (AID 743014); further: potency means the concentration at half of the fitted maximal effect; nearly all actives have a fitted effect of over 55% in size
[12] = qHTS assay for identifying genotoxic compounds that show differential cytotoxicity against isogenic chicken DT40 cell lines with known DNA damage response pathways - Rad54/Ku70 mutant cell line (AID 743015); further: nearly all actives have a fitted effect of over 60% in size; further: potency means the concentration at half of the fitted maximal effect
[13] = qHTS assay to identify small molecule antagonists of the androgen receptor (AR) signaling pathway - cell viability counter screen (AID 743033; further: nearly all actives have a fitted effect of over 45% in size; further: potency means the concentration at half of the fitted maximal effect)
[14] = biological target: Glucocorticoid receptor (Homo sapiens) (UniProt P04150); assay: qHTS assay to identify small molecule antagonists of the glucocorticoid receptor (GR) signaling pathway (AID 720692; active means well fitted inhibition curve with a large enough effect in the signal ratio in the repeat runs, not every such curve was filed as active; inconclusive means weak or mixed curves, or effect the other way; inactive means no such curve, though single readings can be large or run the other way; the % refers to the signal ratio; further: potency means the concentration at half of the fitted maximal effect)
Chain of Glucocorticoid receptor (Homo sapiens) (P04150 whole entry, looked up): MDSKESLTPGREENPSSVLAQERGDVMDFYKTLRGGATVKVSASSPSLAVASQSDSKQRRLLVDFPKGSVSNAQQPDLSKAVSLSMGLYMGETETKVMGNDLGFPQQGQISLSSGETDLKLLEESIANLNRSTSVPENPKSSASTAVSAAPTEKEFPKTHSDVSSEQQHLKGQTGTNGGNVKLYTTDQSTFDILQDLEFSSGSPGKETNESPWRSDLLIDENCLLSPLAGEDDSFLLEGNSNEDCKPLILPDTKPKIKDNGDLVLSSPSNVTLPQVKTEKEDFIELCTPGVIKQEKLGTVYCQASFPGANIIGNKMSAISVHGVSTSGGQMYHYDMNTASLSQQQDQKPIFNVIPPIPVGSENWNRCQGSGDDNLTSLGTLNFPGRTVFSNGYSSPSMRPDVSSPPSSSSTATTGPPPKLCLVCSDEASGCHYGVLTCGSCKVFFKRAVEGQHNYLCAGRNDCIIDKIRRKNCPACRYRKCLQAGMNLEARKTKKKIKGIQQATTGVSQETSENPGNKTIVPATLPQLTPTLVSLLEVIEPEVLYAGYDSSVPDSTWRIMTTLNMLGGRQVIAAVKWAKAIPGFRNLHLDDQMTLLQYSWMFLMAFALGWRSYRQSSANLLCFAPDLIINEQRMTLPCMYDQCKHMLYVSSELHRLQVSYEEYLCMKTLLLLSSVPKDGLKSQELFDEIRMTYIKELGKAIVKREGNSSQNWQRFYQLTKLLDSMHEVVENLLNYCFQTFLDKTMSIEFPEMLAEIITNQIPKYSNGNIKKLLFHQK
In short: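 Inhibition of glucocorticoid signalling is measured in HeLa cells with a GRE-controlled beta-lactamase reporter; cells are co-treated with compound and 5 nM dexamethasone (final) for 18 h before FRET substrate readout.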

[15] = biological target: Androgen receptor (Homo sapiens) (UniProt P10275); assay: qHTS assay to identify small molecule agonists of the androgen receptor (AR) signaling pathway using the MDA cell line (AID 743040; further: nearly all actives have a fitted effect of over 20% in size)
Chain of Androgen receptor (Homo sapiens) (P10275 whole entry, looked up): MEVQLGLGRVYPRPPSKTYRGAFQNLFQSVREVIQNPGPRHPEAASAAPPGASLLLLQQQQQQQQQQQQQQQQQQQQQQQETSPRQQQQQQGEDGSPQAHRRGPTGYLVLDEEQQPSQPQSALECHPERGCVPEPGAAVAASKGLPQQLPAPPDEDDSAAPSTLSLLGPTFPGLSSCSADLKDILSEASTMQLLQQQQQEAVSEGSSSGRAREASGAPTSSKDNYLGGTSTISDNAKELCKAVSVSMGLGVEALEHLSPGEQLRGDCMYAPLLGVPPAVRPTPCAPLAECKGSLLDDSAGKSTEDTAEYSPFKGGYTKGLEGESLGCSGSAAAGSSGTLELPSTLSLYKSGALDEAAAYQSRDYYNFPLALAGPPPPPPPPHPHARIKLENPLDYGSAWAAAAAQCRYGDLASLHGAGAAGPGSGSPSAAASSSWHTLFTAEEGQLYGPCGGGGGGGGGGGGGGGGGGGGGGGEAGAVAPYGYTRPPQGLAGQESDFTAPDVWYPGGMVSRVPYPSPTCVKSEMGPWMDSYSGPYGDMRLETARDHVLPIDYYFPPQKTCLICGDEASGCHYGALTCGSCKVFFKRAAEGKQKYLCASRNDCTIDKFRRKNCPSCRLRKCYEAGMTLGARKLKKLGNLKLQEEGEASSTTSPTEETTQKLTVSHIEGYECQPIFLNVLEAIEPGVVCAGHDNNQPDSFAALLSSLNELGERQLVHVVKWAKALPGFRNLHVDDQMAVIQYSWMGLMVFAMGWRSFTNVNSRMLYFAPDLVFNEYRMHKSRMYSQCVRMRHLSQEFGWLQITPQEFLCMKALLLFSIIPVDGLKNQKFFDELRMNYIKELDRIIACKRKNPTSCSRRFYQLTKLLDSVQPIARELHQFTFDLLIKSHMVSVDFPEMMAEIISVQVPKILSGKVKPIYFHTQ
In short: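 After a 5 h incubation at 37C and 0% CO2, MDA-kb2 reporter cells were dosed with compounds in DMSO and kept 16 h under the same conditions. Luciferase activity was then read as luminescence with ONE-Glo.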

[16] = qHTS assay to identify small molecule antagonists of the androgen receptor (AR) signaling pathway using the MDA cell line - cell viability counter screen (AID 743041; further: nearly all actives have a fitted effect of over 45% in size; further: potency means the concentration at half of the fitted maximal effect)
In short: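 R1881-driven MDA-kb2 AR-luc cells, 3,000/well, were dosed with library compounds for 16 h; cell health came from CellTiter-Fluor fluorescence in the reporter wells.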

[17] = biological target: Glucocorticoid receptor (Homo sapiens) (UniProt P04150); assay: qHTS assay to identify small molecule agonists of the glucocorticoid receptor (GR) signaling pathway (AID 720691; active means well fitted activation curve with a large enough effect in the signal ratio in the repeat runs, not every such curve was filed as active; inconclusive means weak or mixed curves, or effect the other way; inactive means no such curve, though single readings can be large or run the other way; the % refers to the signal ratio; further: potency means the concentration at half of the fitted maximal effect); conditions: GR-bla HeLa, beta-lactamase reporter ratio, 18 h; activation: at 62.4 µM (top of the series)
In short: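 qHTS in GR-bla HeLa cells: 4 h settling at 37 C/5% CO2, 18 h compound incubation at 37 C, 2 h LiveBLAzer B/G FRET substrate at room temperature, fluorescence intensity measured.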

[18] = biological target: Androgen receptor (Homo sapiens) (UniProt P10275); assay: qHTS assay to identify small molecule antagonists of the androgen receptor (AR) signaling pathway using the MDA cell line (AID 743042; further: potency means the concentration at half of the fitted maximal effect; nearly all actives have a fitted effect of over 55% in size)
In short: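 Antagonist mode: compounds plus R1881 agonist added to MDA-kb2 AR-luc cells, incubated 16 h at 37C. Luciferase reporter luminescence quantified, with multiplexed CellTiter-Fluor readout for cell viability.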

[19] = biological target: Androgen receptor (Homo sapiens) (UniProt P10275); assay: qHTS assay to identify small molecule antagonists of the androgen receptor (AR) signaling pathway (AID 743035; active means well fitted inhibition curve with a large enough effect in the signal ratio in the repeat runs, not every such curve was filed as active; inconclusive means weak or mixed curves, or effect the other way; inactive means no such curve, though single readings can be large or run the other way; the % refers to the signal ratio; further: potency means the concentration at half of the fitted maximal effect)
In short: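 Beta-lactamase FRET read (2 h RT incubation with LiveBLAzer B/G) following 16 h of compound plus R1881 treatment of AR-UAS-bla HEK293 cells, which had been pre-incubated 4 h at 37C.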

[20] = biological target: Androgen receptor (Homo sapiens) (UniProt P10275); assay: qHTS assay to identify small molecule agonists of the androgen receptor (AR) signaling pathway (AID 743036; active means well fitted activation curve with a large enough effect in the signal ratio in the repeat runs, with a control signal flat, not every such curve was filed as active; inconclusive means weak or mixed curves, or effect the other way; inactive means no such curve, though single readings can be large or run the other way; the % refers to the signal ratio)
In short: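 In this Tox21 qHTS, 2,000 HEK293 AR-bla cells per well were incubated with compounds for 16 h at 37C and 5% CO2. Fluorescence intensity was recorded 2 h after adding LiveBLAzer B/G FRET substrate at room temperature.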

With `O=CC=C(c1ccccc1)c1ccccc1` the outcome [1] was “inactive”, the Potency [2] was “inactive” and the outcome [3] was “inactive”. The Potency [4] was “inactive”, the Potency [5] was “inactive” and the Potency [6] was “inactive”. The Potency [7] was “inactive”, the Potency [8] was “inactive” and the Potency [9] was “inactive”. The Potency [10] was 38.9 µM (active), the Potency [11] was 27.5 µM (active) and the Potency [12] was 17.4 µM (active). For the same compound, the Potency [13] was 22.1 µM (active).
With `O=C(NOCC1CC1)c1ccc(F)c(F)c1Nc1ccc(I)cc1Cl` the outcome [1] was “inactive”, the Potency [2] was “inactive” and the outcome [3] was “inactive”. The Potency [4] was “inactive”, the Potency [5] was “inactive” and the Potency [6] was “inactive”. For the same compound, the Potency [7] was “inactive”, the Potency [8] was “inactive” and the Potency [14] was 10.7 µM (active). For the same compound, the Potency [9] was 23.9 µM (active), the Potency [10] was 29.8 µM (active) and the Potency [11] was 29.8 µM (active). The Potency [15] was “inactive” and the Potency [16] was “inactive”.
In the case of `O=C(NO)C1(NS(=O)(=O)c2ccc(Oc3ccc(F)cc3)cc2)CCOCC1`, the outcome [1] is reported as “inactive”, the Potency [2] is reported as “inactive” and the outcome [3] is reported as “inactive”. For the same compound, the Potency [4] was “inactive”, the Potency [5] was “inactive” and the Potency [6] was “inactive”. The Potency [7] was “inactive”, the Potency [8] was “inactive” and the Potency [17] was “inactive”. The Potency [9] was “inactive”, the Potency [10] was 54.5 µM (active) and the Potency [12] was 30.6 µM (active). For the same compound, the Potency [13] was “inactive”.
In the case of `NC(=O)NS(=O)(=O)c1ccc(N)cc1`, the outcome [1] is reported as “inactive”, the Potency [2] is reported as “inactive” and the outcome [3] is reported as “inactive”. The Potency [4] was “inactive”, the Potency [5] was “inactive” and the Potency [6] was “inactive”. For the same compound, the Potency [7] was “inactive”, the Potency [8] was “inactive” and the Potency [17] was “inactive”. The Potency [9] was “inactive”, the Potency [10] was “inactive” and the Potency [12] was “inactive”. The Potency [16] was “inactive”.
In the case of `C[C@]12CCC(=O)C=C1CC[C@@H]1[C@@H]2[C@@H](O)C[C@@]2(C)[C@H]1CC[C@]2(O)C(=O)COC(=O)CCC(=O)O`, the outcome [1] is reported as “inactive”, the Potency [2] is reported as “inactive” and the outcome [3] is reported as “inactive”. For the same compound, the Potency [4] was “inactive”, the Potency [5] was “inactive” and the Potency [6] was “inactive”. For the same compound, the Potency [7] was “inactive”, the Potency [8] was “inactive” and the Potency [17] was 0.848 µM [inconclusive] (active). For the same compound, the Potency [9] was “inactive”, the Potency [10] was 26.6 µM (active) and the Potency [11] was 18.8 µM (active). The Potency [12] was 26.6 µM (active), the Potency [13] was “inactive” and the Potency [16] was “inactive”.
With `Cc1cc(O)c(Cl)c(C)c1Cl` the outcome [1] was “inactive”, the Potency [2] was “inactive” and the outcome [3] was “inactive”. The Potency [4] was “inactive”, the Potency [5] was “inactive” and the Potency [6] was “inactive”. The Potency [7] was “inactive”, the Potency [8] was “inactive” and the Potency [17] was “inactive”. The Potency [10] was 24.3 µM (active), the Potency [12] was 17.2 µM (active) and the Potency [13] was 27.5 µM (active). The Potency [15] was “inactive” and the Potency [18] was 54.5 µM (active).
For `Cc1ccc(O)c2ncccc12`, the outcome [1] was “inactive”, the Potency [2] was “inactive” and the outcome [3] was “inactive”. The Potency [4] was “inactive”, the Potency [5] was “inactive” and the Potency [6] was “inactive”. For the same compound, the Potency [7] was “inactive”, the Potency [8] was “inactive” and the Potency [14] was “inactive”. For the same compound, the Potency [9] was “inactive”, the Potency [10] was 2.11 µM (active) and the Potency [11] was 2.98 µM (active). The Potency [12] was 4.73 µM (active), the Potency [13] was 16.9 µM (active) and the Potency [19] was 26.8 µM (active). The Potency [20] was “inactive”, the Potency [15] was “inactive” and the Potency [16] was 18.8 µM (active).
